In the library only some 5.4% were active in any assay of this set; here they are far more common.
JMJD2C inh: inhibitors of GASC-1 histone demethylase, primary screen, biochemical, fluorescence, DELFIA europium | Lysine-specific demethylase 4C (Homo sapiens), Q9H3R0 | GST-JMJD2C(1-420) H3K9me3 demethylation | inhibition, % at 2.35 µM | 330,000 compounds, 0.069% hits | AID 2099, 2009;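 active = more than half of a compound's replicate wells show inhibition beyond 50%, single wells judged on their own value; inconclusive = some, but no more than half, of replicates pass 50% inhibition; inactive = no replicate passes 50% inhibition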;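 note: signal counts dimethyl H3K9 product captured on neutravidin plate; 0% = median of DMSO wells and 100% = 0.3 times that DMSO median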
Target sequence (Q9H3R0 1-420 limits assumed): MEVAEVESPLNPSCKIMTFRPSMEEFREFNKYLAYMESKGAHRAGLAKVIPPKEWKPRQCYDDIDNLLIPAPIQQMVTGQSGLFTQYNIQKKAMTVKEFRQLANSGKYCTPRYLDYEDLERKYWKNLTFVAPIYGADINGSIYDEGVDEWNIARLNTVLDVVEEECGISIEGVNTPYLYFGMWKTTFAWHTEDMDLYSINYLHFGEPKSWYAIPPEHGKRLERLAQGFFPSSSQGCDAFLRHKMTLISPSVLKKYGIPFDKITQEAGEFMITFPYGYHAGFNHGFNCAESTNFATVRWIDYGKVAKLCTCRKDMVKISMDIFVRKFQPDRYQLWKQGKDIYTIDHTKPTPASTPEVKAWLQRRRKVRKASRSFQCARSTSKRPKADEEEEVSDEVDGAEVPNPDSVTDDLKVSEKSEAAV
PfM18AAP inh-1: PfM18AAP inhibitors, malaria aminopeptidase, primary screen, biochemical, QFRET, recombinant enzyme | H-Glu-NHMec fluorogenic cleavage | inhibition, % at 7.35 µM | 290,000 compounds, 1.2% hits | AID 1822, 2009;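 active = inhibition above the campaign mean inhibition over all tested compounds plus 3 SD, cut at about 28% in these data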;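 note: 0% = plate median of test compound wells and 100% = 2 mM ZnCl2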
SMARCA2 act: SMARCA2 (BRM) function activators, primary screen, cell-based, luminescence, high throughput; MG213 cells, MMTV-luciferase reporter, dexamethasone, overnight; activation, % at 9.1 µM; 370,000 compounds, 1% hits; AID 652017, 2013; in the data active = activation above about 7.8%;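 note: 0% = vehicle wells and 100% = reference activator wells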
Granule exo inh: LAMP-1 surface exposure blockers, TALL-104 cells – cell-based, flow cytometry, MLPCN library, primary screen; TALL-104 LAMP-1 surface exposure; cells stimulated with thapsigargin and PMA; AID 651702, 2012; inhibition, % at 10 µM; 360,000 compounds, 0.66% hits;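 active = inhibition above about 55%, limit read from the data; inconclusive = no clear call, values can overlap the other calls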
beta cell repl: inducers of MIN6 beta-cell proliferation, primary screen, ATP luminescence, uHTS | MIN6 cells proliferation, ATPlite luminescence, 48 h; cells starved in 0.2% serum; 100% = growth in 10% serum | 330,000 compounds, 0.29% hits | proliferation, % at 10 µM;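 active = compounds whose signal lies at least 3.5 SD above the mean of all wells on their plate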;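 note: 0% = DMSO-treated cells in low-serum medium and 100% = 10% serum control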
ALR inh: inhibitors of human ALR sulfhydryl oxidase, primary screen, biochemical, H2O2 detection, HRP-luminol luminescence, single point. FAD-linked sulfhydryl oxidase ALR (Homo sapiens), P55789. purified ALR, DTT oxidation. inhibition, % (concentration not given with the values). 290,000 compounds, 3.8% hits;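 active = mean replicate inhibition above about 79%, with every replicate also reaching it, limit read from the data; inconclusive = only one of the two criteria met; inactive = mean below limit and not every replicate reaching it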
Target sequence (P55789 whole entry, looked up): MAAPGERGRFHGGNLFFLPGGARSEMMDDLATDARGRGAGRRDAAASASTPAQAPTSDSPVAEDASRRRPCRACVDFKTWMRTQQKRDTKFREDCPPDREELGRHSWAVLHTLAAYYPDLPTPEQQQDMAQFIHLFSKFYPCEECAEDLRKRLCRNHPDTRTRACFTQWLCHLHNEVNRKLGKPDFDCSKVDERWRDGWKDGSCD
PfM18AAP inh-2: PfM18AAP inhibitors, malaria aminopeptidase, confirmation, biochemical, QFRET, recombinant enzyme, triplicate | inhibition, % at 7.35 µM | H-Glu-NHMec fluorogenic cleavage | shares compounds with PfM18AAP inh-1 | 2,400 compounds, 28% hits;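 active = mean inhibition over replicate wells above the hit cutoff set for the earlier primary screen, cut at about 29% in these data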;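 note: 0% = median of test compound wells and 100% = 2 mM ZnCl2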
CTSL1 confirm: cathepsin L1 inhibitors, retest, confirmation, counter-screen for PFM18AAP inhibitor project, biochemical, QFRET, triplicate; shares compounds with PfM18AAP inh-1; AID 2178, 2009; inhibition, % at 5.96 µM; purified cathepsin L1, Z-Leu-Arg-MCA fluorescence; 2,400 tested, under 10 active;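 active = average inhibition across replicates above the hit cutoff set in the earlier primary screen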;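 note: 0% = median of test compound wells and 100% = Z-Phe-Ala-diazomethylketone 1 µM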
Numbers without * were called inactive; ? = inconclusive; / = no result given.

SMILES | JMJD2C inh | PfM18AAP inh-1 | SMARCA2 act | Granule exo inh | beta cell repl | ALR inh | PfM18AAP inh-2 | CTSL1 confirm
COc1ccc(NC(=O)c2cccc3ccccc23)cc1OC | / | / | -6 | -7 | / | / | / | /
NCCc1ccc(O)c(O)c1 | -18 | 73* | -6 | -2 | -7 | 99* | 66* | -4
COc1cc(OC)c(OC)cc1/C=N/n1c(COc2ccccc2)n[nH]c1=S | ? | 33* | -1 | -1 | 7 | -3 | -1 | 1
CC1(C)Cc2c(c(N3CCOCC3)nc3sc4c(NN)ncnc4c23)CS1 | -3 | 33* | 3 | 0 | -6 | -14 | -7 | 3
O=S1(=O)c2ccc(Br)cc2OC[C@H](Cc2ccccc2)N1Cc1cn(CCC2OCCCO2)nn1 | / | / | -4 | / | / | / | / | /
COc1ccc(/C=N/Nc2nn3cnnc3c3ccccc23)cc1 | -17 | 38* | 2 | -5 | 1 | 2 | -48 | 3
Cc1nc(C)c(C(=O)NNC(=O)Nc2ccc(Cl)cc2)s1 | -2 | 55* | -4 | 10 | -2 | 58 | 25 | 4
Cc1ccc(Cn2c(SCCN3CCCCC3)nc3c2c(=O)[nH]c(=O)n3C)cc1 | 8 | 38* | -2 | 0 | 4 | 6 | 0 | 4
CCN(CC)CCn1c2c(c(SCC(=O)Nc3ccc4c(c3)OCCO4)nc1=O)CCCC2 | -17 | / | -2 | -3 | 8 | 10 | / | /
O=[N+]([O-])c1ccc(N2CCN(c3ccc([N+](=O)[O-])cc3CO)CC2)c(CO)c1 | 4 | 1 | -3 | 26 | 0 | -8 | / | /
Cc1nc2ccccn2c1-c1csc(Nc2cccc(O)c2)n1 | 34 | 38* | -3 | 12 | / | / | 23 | 5
Cc1ccc(C(=O)NC(=S)Nc2ccc3[nH]c(=O)[nH]c3c2)cc1 | -3 | -3 | -2 | 0 | 0 | 3 | / | /
COc1ccc(NC(=O)NNC(=O)c2ccc3ccccc3c2O)cc1OC | 10 | 39* | 2 | -3 | -2 | 55 | 12 | -1
Clc1ccc2nc(CSc3ncn[nH]3)cn2c1 | -12 | 43* | 1 | 1 | 0 | 3 | 13 | 7
COc1ccc(Cn2ccc3ccc(-c4ccc5ccn(C(=O)C6CCC6)c5c4)cc32)cc1 | / | / | 0 | / | / | / | / | /
CC(=O)c1cc(-c2ccc(F)cc2)n(CCC(=O)Nc2cc(C)[nH]n2)c1C | -1 | 57* | 0 | 0 | -1 | -8 | -48 | -5
CN(C)c1cccc2c(S(=O)(=O)NC(=O)[C@H]3O[C@@H](n4ccc(=O)[nH]c4=O)[C@H](O)[C@@H]3O)cccc12 | / | / | 4 | / | / | / | / | /
CC(C)C[C@H]1COc2cc(Br)ccc2S(=O)(=O)N1Cc1cn(Cc2ccc(Br)cc2)nn1 | / | / | 4 | / | / | / | / | /
O=C(O)C(Cc1c[nH]c2ccccc12)NS(=O)(=O)c1ccc(F)cc1 (configuration not stated) | / | / | 2 | -6 | / | / | / | /
O=C(NNc1cccc(Cl)n1)Nc1ccccc1 | -3 | 59* | 3 | 1 | 0 | -1 | 43* | 0
COc1cc(/C=C/C(=O)CC(=O)/C=C/c2ccc(O)c(OC)c2)ccc1O | ? | 35* | -3 | 84* | -8 | 35 | -4 | -2
Cc1cc(C)c(S(=O)(=O)Nc2ccc(O)c(Sc3ncn[nH]3)c2)c(C)c1 | 2 | 49* | -3 | 3 | 0 | 99* | 14 | 0
c1ccc(Nc2cccc(Nc3ccccc3)c2)cc1 | 1 | 2 | 2 | 44 | -4 | 98* | / | /
O=C(CSc1nnc(-c2ccccn2)n1-c1ccc(Cl)cc1)Nc1ccc2c(c1)OCCO2 | / | / | -4 | / | / | / | / | /
O=C(COc1ccccc1)NCc1n[nH]c(=S)n1-c1ccccc1 | -14 | 42* | -3 | 0 | -2 | 33 | 11 | -2
SMILES | JMJD2C inh | PfM18AAP inh-1 | SMARCA2 act | Granule exo inh | beta cell repl | ALR inh | PfM18AAP inh-2 | CTSL1 confirm
COC(=O)C(C)Sc1nnc(Cc2cc(=O)[nH]c(=O)[nH]2)n1-c1cccc(OC)c1 (configuration not stated) | 27 | -4 | 2 | -3 | 0 | 27 | / | /
CC1=C([N+](=O)[O-])C(c2ccc(O)c(O)c2)NC(=O)N1 (configuration not stated) | 27 | 84* | 1 | 3 | -2 | 99* | 81* | -4
CC1(C)Cc2c(c(N3CCOCC3)nc3sc(C(=O)N4CCCCC4)c(N)c23)CO1 | 3 | 33* | 0 | 0 | 0 | / | -6 | 2
CC(=O)NN1C(=O)c2ccccc2NC1c1ccccc1O (configuration not stated) | 13 | 42* | -1 | 4 | 1 | / | 12 | -2
Cc1ccc(NC(=O)CCS(=O)(=O)c2ccccc2)cc1C | / | / | 4 | / | / | / | / | /
O=C(O)C(=Cc1ccc([N+](=O)[O-])cc1)c1ccccc1 | / | / | -1 | / | / | / | / | /
COc1cc(C=O)ccc1O | / | / | 0 | -1 | / | / | / | /
COc1ccccc1CNc1ccc(CNc2ncn[nH]2)cc1 | 0 | 33* | -6 | -2 | 0 | 87* | -17 | 1
Cc1ccnc(NC(=S)N2CCN(c3cccc(C(F)(F)F)c3)CC2)c1 | -1 | 39* | -4 | 2 | 0 | 26 | -20 | 7
COc1ccc(CN(CCC#N)C(=S)NC(=O)c2ccccc2)cc1 | 5 | 4 | 0 | 2 | -1 | 1 | / | /
COc1ccc(CCNC(=O)CSc2cc(=O)[nH]c(N)n2)cc1OC | -2 | -6 | 0 | 0 | 0 | 58 | / | /
CC(=O)C1=C(C)N(Cc2ccc(Br)cc2)C(=S)NC1c1cccc(Cl)c1 (configuration not stated) | / | / | -5 | / | / | / | / | /
S=c1nc(C2COc3ccccc3O2)[nH][nH]1 (configuration not stated) | 8 | 35* | 0 | -4 | 0 | -4 | 26 | 2
O=C(NCc1ccccc1)[C@H]1CCCN1C(=O)[C@H]1CCCN1C(=O)c1cccc(Cl)c1 | / | / | -2 | / | / | / | / | /
COc1ccccc1C(=O)N1CCN=C1SC | 6 | 2 | -3 | 2 | -1 | -13 | / | /
Nn1c(Cc2ccc(Br)cc2)n[nH]c1=S | -7 | 19 | 1 | 3 | 0 | -23 | / | /
Cc1ccc(S(=O)(=O)Nc2c(C)nn(C)c2C)c(C)c1 | 3 | / | -2 | 17 | 2 | -3 | / | /
COc1ccc(/C=N/Nc2nonc2N)cc1 | -2 | 32* | 0 | -2 | -2 | 4 | -30 | -2

Source: PubChem (several laboratories)
